Here are results for ten molecules from ChEMBL document CHEMBL3988442, “University of Dundee, Small-Polar-MMV Screening Library” (2021).

Common to all, as to parameters: scale not given: direction of the effect not stated beside the values
Assay [1] deals with Protein translocase subunit SecA (Escherichia coli (strain K12)) (UniProt P10408). Briefly: Assay to Identify E. coli SecA ATPase Inhibitors. The assay is classed as functional. Particulars: 30 µM.
For assay [2], the target named is T1, Ubiquitin-activating enzyme e1, putative (Leishmania donovani (strain BPK282A1)) (UniProt E9BSI1).
T1 sequence (whole entry): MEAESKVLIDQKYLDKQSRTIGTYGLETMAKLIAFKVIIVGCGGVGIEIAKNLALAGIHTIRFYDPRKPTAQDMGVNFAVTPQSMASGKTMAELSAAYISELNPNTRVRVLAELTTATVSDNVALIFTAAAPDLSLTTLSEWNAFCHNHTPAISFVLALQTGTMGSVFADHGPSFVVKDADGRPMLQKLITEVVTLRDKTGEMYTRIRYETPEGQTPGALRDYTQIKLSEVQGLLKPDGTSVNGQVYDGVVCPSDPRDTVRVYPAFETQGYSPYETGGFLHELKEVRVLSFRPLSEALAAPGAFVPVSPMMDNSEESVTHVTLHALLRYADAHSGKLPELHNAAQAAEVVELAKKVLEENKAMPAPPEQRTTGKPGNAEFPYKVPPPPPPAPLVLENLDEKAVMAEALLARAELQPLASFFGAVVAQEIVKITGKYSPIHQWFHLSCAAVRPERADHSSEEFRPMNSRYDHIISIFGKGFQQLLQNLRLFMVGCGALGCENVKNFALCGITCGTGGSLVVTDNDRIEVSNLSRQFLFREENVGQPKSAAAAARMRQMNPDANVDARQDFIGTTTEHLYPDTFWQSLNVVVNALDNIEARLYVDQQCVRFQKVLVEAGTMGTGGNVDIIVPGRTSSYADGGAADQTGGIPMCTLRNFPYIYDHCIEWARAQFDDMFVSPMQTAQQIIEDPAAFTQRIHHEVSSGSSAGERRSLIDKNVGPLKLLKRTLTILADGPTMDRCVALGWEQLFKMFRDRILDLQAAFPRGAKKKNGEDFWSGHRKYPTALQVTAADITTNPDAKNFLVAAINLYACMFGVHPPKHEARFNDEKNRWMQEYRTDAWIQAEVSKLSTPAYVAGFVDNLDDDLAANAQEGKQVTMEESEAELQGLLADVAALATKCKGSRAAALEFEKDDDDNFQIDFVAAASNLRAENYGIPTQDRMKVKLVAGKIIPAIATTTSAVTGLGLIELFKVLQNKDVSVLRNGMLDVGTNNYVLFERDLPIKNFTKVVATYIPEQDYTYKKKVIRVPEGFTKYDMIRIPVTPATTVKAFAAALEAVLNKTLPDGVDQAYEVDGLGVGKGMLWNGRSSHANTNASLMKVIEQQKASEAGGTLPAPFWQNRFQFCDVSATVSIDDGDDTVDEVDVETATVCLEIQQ
Briefly: Leishmania donovani Ubiquitin Activating Enzyme (LdE1). The conditions noted are these: 30 µM. The assay is classed as functional.

The target in assay [3] is AMP-activated protein kinase, AMPK (Homo sapiens) (UniProt P54646+O43741+P54619+Q9UGJ0+Q9Y478+Q13131+Q9UGI9). Briefly: AMP-dependent Kinase enzyme assay. An in vitro enzyme assay that detects ADP turnover that is directly proportional to AMPK activity. This uses naive AMPK that is activated during the assay with MK-8722. Format: functional. The conditions noted are these: 30 µM.

For assay [4], the target named is Sialic acid-binding Ig-like lectin 9 (Homo sapiens) (UniProt Q9Y336). Briefly: Hs-Siglec9 ALPHAscreen SOP 20170721. The conditions noted are these: 10 µM.
In another assay the test system is Trypanosoma cruzi. Briefly: Trypanosoma cruzi phosphomannomutase and mannose-1-phosphate guanylyltransferase assay. The assay is classed as functional. The conditions noted are these: 10 µM.
In assay [5] the target is T2, Arginase-2, mitochondrial (Homo sapiens) (UniProt P78540).
T2 sequence (whole entry): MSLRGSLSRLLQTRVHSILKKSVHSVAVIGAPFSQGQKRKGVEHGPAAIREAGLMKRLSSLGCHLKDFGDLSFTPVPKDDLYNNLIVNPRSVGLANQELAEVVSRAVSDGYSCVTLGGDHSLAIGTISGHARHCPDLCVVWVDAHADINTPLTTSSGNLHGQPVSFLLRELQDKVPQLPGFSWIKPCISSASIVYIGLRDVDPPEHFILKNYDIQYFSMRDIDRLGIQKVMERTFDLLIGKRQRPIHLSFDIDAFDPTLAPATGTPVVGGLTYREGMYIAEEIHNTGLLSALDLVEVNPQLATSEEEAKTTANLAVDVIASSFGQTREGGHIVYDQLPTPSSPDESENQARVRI
Briefly: in vitro enzyme assay to detect the production of urea directly proportional to the activity of Arginase II. Also: in the data most compounds retested in dose-response had high values. Particulars: 33.3 µM. Format: functional.

The target of assay [6] is T3, Proteasome subunit beta (Trypanosoma cruzi) (UniProt O96673).
T3 sequence (whole entry): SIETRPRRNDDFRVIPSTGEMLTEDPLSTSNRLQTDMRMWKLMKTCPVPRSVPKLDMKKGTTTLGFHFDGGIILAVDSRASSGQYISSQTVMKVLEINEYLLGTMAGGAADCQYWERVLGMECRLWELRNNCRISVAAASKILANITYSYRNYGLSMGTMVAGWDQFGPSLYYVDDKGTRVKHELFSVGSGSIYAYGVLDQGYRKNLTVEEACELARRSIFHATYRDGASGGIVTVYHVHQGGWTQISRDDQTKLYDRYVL
Briefly: Trypanosoma cruzi proteasome chymotrypsin-like activity (TcProtChymo) assay. Also: in the data most compounds retested in dose-response had high values. The assay is classed as functional. Particulars: 9.37 µM.

Another assay is filed under the species Homo sapiens. Briefly: To identify inhibition of the IFN signalling (Jak-Stat) pathway via expression of an eGFP reporter gene under the control of an IFN-stimulated response element (ISRE) containing MxA promoter. Particulars: 30 µM. The assay is classed as functional.
The target of assay [7] is T4, Tyrosyl-tRNA synthetase, putative (Trypanosoma cruzi (strain CL Brener)) (UniProt Q4DSP6).
T4 sequence (whole entry): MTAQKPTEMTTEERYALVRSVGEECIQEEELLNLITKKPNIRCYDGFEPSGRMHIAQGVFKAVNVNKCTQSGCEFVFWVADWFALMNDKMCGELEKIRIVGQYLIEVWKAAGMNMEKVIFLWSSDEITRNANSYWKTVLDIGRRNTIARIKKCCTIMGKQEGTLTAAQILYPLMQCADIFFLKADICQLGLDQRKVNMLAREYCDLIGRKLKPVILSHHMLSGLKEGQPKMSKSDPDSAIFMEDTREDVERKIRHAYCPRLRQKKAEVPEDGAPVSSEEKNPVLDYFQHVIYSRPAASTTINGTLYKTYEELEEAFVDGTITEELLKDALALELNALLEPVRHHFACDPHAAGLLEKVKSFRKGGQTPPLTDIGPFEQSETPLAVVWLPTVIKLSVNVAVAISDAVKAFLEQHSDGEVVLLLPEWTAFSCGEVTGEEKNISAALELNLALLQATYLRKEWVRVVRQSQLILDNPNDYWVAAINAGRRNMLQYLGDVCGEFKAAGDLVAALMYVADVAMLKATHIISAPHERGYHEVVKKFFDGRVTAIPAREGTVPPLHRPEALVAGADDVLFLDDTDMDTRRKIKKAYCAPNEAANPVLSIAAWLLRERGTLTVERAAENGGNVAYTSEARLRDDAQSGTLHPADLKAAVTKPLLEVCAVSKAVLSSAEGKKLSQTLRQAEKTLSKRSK
Briefly: Trypanosoma cruzi tyrosyl tRNA synthetase (TcYRS) _High Tyrosine SOP. Also: in the data most compounds retested in dose-response had high values. Format: functional. The conditions noted are these: 30 µM.

The target in assay [8] is T4, Tyrosyl-tRNA synthetase, putative (Trypanosoma cruzi (strain CL Brener)). Briefly: Trypanosoma cruzi tyrosyl tRNA synthetase (TcYRS) SOP. The assay is classed as functional. The conditions noted are these: 30 µM.
Assay [9] concerns the target Chromo domain-containing protein 1 (Saccharomyces cerevisiae (strain ATCC 204508 / S288c) (Baker's yeast)) (UniProt P32657). Briefly: ScCHD-1 Enzyme Inhibition Assay. Also: in the data most compounds retested in dose-response had high values. Particulars: 30 µM. Format: functional.

For some assays here: Entries with a potency or affinity are not part of this list.

Protein translocase subunit SecA (Escherichia coli (strain K12)), sequence (P10408 whole entry): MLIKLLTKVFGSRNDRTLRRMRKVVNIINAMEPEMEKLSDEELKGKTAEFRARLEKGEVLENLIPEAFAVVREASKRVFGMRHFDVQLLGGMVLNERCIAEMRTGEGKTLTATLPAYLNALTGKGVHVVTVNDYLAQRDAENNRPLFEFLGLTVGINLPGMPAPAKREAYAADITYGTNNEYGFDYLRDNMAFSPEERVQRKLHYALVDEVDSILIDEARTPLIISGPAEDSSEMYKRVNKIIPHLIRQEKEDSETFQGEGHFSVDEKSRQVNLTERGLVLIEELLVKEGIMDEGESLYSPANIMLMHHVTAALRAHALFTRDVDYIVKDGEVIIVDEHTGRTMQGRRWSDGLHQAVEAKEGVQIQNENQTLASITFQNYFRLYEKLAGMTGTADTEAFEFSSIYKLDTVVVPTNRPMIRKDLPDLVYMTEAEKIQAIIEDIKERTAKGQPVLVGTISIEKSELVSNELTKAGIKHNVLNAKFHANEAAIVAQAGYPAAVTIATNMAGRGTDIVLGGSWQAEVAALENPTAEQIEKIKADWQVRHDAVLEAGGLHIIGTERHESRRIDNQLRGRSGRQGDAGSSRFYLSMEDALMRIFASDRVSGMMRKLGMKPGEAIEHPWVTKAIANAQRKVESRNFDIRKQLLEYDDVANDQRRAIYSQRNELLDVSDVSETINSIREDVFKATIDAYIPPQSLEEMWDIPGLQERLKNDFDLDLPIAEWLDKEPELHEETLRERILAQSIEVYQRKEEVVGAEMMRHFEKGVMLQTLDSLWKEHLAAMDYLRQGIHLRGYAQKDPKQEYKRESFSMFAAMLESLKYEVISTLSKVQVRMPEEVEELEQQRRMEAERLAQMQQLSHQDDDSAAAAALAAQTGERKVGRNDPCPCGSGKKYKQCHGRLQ
Sialic acid-binding Ig-like lectin 9 (Homo sapiens), sequence (Q9Y336 whole entry): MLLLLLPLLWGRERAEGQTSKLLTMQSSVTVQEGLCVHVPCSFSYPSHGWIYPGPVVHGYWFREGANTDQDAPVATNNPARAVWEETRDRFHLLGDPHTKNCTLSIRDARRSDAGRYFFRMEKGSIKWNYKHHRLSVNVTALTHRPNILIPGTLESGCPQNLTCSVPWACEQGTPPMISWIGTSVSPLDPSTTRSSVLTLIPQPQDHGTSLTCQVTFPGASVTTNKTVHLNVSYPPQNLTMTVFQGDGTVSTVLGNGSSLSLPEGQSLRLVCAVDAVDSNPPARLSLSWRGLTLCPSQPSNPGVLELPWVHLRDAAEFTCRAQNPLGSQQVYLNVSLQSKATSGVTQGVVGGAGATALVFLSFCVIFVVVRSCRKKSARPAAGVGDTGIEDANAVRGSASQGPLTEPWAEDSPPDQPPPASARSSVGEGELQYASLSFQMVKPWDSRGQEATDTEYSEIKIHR
Chromo domain-containing protein 1 (Saccharomyces cerevisiae (strain ATCC 204508 / S288c) (Baker's yeast)), sequence (P32657 whole entry, the tested form may be a part): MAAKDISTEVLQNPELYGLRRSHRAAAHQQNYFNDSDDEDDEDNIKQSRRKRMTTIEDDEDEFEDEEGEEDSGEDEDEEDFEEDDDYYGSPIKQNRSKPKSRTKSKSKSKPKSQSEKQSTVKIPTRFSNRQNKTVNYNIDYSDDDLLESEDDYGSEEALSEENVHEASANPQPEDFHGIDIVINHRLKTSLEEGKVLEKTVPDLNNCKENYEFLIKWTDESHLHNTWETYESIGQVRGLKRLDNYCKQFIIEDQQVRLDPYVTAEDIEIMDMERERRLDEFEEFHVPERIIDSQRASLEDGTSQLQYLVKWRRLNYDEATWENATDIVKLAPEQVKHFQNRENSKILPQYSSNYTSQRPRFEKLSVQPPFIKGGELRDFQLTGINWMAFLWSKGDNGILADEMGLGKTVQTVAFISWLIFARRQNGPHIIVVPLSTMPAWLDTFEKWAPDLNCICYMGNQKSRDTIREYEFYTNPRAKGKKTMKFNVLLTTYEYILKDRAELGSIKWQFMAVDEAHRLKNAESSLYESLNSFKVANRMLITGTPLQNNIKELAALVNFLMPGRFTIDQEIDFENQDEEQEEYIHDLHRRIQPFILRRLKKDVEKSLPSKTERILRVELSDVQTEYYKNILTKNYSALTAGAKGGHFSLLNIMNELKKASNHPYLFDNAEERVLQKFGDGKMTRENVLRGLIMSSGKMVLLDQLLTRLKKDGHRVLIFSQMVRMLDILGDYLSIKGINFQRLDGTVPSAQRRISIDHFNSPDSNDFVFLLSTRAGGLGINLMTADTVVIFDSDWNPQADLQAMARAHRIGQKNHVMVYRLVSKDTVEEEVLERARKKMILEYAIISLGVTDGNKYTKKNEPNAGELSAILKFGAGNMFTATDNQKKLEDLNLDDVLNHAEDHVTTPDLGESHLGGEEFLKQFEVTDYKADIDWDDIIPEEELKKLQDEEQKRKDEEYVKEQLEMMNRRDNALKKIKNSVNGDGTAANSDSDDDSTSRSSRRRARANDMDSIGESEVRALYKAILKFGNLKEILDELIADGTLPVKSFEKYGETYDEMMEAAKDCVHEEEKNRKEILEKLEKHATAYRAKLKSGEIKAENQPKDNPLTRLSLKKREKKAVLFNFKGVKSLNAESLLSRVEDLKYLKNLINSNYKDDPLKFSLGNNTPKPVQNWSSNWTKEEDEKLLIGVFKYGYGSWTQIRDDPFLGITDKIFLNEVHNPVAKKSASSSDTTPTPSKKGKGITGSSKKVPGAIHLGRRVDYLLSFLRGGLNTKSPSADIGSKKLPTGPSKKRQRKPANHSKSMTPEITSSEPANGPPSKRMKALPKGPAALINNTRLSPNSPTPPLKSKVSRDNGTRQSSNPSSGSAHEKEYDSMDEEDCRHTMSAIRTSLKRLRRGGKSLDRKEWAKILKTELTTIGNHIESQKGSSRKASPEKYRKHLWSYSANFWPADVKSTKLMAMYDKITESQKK

In the case of `Cn1ccc(CN2CCC(c3ccccc3)CC2)cc1=O`, the Percent Effect in [1] was -7.43%; in assay [2], 15.6%; in assay [3], -2.22%; in assay [4] it was 11.1%; in the assay with Trypanosoma cruzi it was -0.374%; in assay [5], 3.92%. The Percent Effect in [6] was 8.11%; in the assay listed under Homo sapiens, 14.7%; in assay [7] it was 8.74%; in [8], 19.5%; in assay [9], -7.5%.

As to `Cc1cc(C)n(CC2CCCN2C(=O)Cc2c(C)noc2C)n1` (stereo not given), the Percent Effect in [1] was -7.56%; in assay [2], 8.11%; in assay [3] it was -14.7%; in assay [4], 23.5%; with Trypanosoma cruzi, 2.92%; in assay [5] it was -9.62%. The Percent Effect in assay [6] is 9.37%; in the assay filed under Homo sapiens, 15.8%; in [7], 4.43%; in assay [8], 13.6%; in assay [9], -11.4%.

Turning to `Cc1noc(C(C)C)c1C(=O)NS(=O)(=O)c1ccc(Cl)cc1`, the Percent Effect in [1] was -5.93%; in assay [2] it was 2.63%; in assay [3], 7.93%; in [4], 1.74%; in the assay on Trypanosoma cruzi it was 3.8%; in assay [5], 0%. The Percent Effect in assay [6] was 17.9%; in the assay listed under Homo sapiens it was 9.23%; in [7], 6.38%; in assay [8], 7.79%; in assay [9], 3.02%.

As to `Cc1cccc(CN2CCc3ncnc(C)c3CC2)n1`, the Percent Effect in [1] is 1.12%; in assay [2], 8.22%; in [3], 5.73%; in assay [4] it was 7.82%; in the assay on Trypanosoma cruzi, -5.75%; in [5], -0.798%. The Percent Effect was 13.4% in assay [6]; 4.7% in the assay listed under Homo sapiens; -1.04% in assay [7]; 8.64% in assay [8]; -4.79% in assay [9].

For the molecule `Cc1nc(C)n(CC2CN(CC(=O)Nc3nccs3)CCO2)n1` (stereo not given), the Percent Effect in assay [1] was -0.715%; in assay [2], 1.39%; in assay [3], -0.871%; in assay [4] it was 15.8%; in the assay on Trypanosoma cruzi, 3.98%; in [5], 10.6%. Also, the Percent Effect in [6] is 7.19%; in the assay listed under Homo sapiens, 20.3%; in assay [7] it was 5.26%; in assay [8] it was 10.3%; in [9], -1.52%.

Turning to `Cc1nc(C)n(CC2CCCN(CCCOc3ccccc3)C2)n1` (stereo not given), the Percent Effect is -3.18% in assay [1]; 1.27% in assay [2]; 8.34% in assay [3]; 3.65% in assay [4]; -0.718% in the assay with Trypanosoma cruzi; 1.07% in [5]. For the same molecule, the Percent Effect in assay [6] was -1.37%; in the assay listed under Homo sapiens, -1.23%; in [7] it was 3.12%; in assay [8], 12.7%; in [9] it was -5.2%.

Consider `Cc1c[nH]nc1C1CCN(S(=O)(=O)N(C)C)CC1`, for which the Percent Effect in assay [1] is -3.15%; in assay [2] it was 1.35%; in assay [3] it was -2.65%; in assay [4], 1.12%; with Trypanosoma cruzi it was -7.12%; in assay [5] it was -1.16%. Moreover, the Percent Effect in [6] was -3.59%; in the assay filed under Homo sapiens, 9.82%; in assay [7], 2.15%; in [8], 6.49%; in assay [9], -2.55%.

In the case of `CNS(=O)(=O)c1ccc(C(=O)N2CCCC2c2ccccc2)o1` (stereo not given), the Percent Effect in assay [1] is -6.62%; in assay [2] it was 13.2%; in [3] it was 2.8%; in [4] it was 2.47%; with Trypanosoma cruzi, 2.15%; in assay [5], -3.6%. In addition, the Percent Effect is -2.96% in assay [6]; -6.57% in the assay filed under Homo sapiens; 6.4% in [7]; 18.5% in [8]; 1% in [9].

Consider `Cc1cc(-c2cnc(NCc3cccnc3)nc2C(C)(C)C)on1`, for which the Percent Effect was -1.82% in assay [1]; 0% in assay [2]; 24.3% in [3]; 4.38% in assay [4]; -3.74% in the assay on Trypanosoma cruzi; -0.699% in assay [5]. Moreover, the Percent Effect was 8.37% in assay [6]; 43.3% in the assay filed under Homo sapiens; 6.38% in [7]; 6.41% in assay [8]; -0.51% in assay [9].

Turning to `Cc1ccc(CN(Cc2cccnc2)C2CC(C)(C)NC(C)(C)C2)s1`, the Percent Effect was -5.72% in assay [1]; 1.35% in [2]; 9.33% in assay [3]; -0.663% in assay [4]; -3.36% with Trypanosoma cruzi; -5.8% in [5]. Besides, the Percent Effect in assay [6] was 10.1%; in the assay listed under Homo sapiens, 13.4%; in [7] it was 2.15%; in assay [8], -1.3%; in assay [9], -9.11%.
